Results: PubChem BioAssay
The source made the active and inactive calls.

How the values were obtained:
[1] = A549 cell viability effects, profiling panel, calcein-AM fluorescence, 48 h, basal (AID 1162); conditions: higher = more signal
[2] = adipocyte viability effects, profiling panel, cell-based, 3T3-L1 adipocytes, calcein-AM fluorescence, 48 h, basal (AID 1163); conditions: 3T3-L1 adipocytes viability, higher = more signal
[3] = HepG2 cell viability effects, profiling panel, calcein-AM fluorescence, 48 h, basal (AID 1164); conditions: higher = more signal
[4] = MM1S cell viability effects, profiling panel, calcein-AM fluorescence, 48 h, basal (AID 1165); conditions: higher = more signal;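 note: viability of MM1S multiple myeloma cells under basal unstimulated conditions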
[5] = basal RPMI8226 viability, no added stimulus, profiling panel, cell-based, calcein-AM fluorescence, 48 h, PK04 Diversity Set (AID 1166); conditions: RPMI8226 myeloma viability, higher = more signal;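 note: cells grown under basal conditions without added stimulus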
[6] = basal HepG2 mitochondrial membrane potential changes, profiling panel, cell-based, JC-1 fluorescence, 24 h, 100 nL compound (AID 1167); conditions: higher = more signal
[7] = basal 3T3-L1 adipocyte mitochondrial potential changes, profiling panel, cell-based, JC-1 fluorescence, 3T3-L1 adipocytes, 24 h, 100 nL compound (AID 1168); conditions: JC-1 mitochondrial fluorescence, higher = more signal, called active from +8 up or from −8 down
[8] = basal RPMI8226 mitochondrial membrane potential changes, profiling panel, cell-based, JC-1 fluorescence, 24 h, 100 nL compound (AID 1169); conditions: RPMI8226 myeloma, JC-1 mitochondrial potential fluorescence, higher = more signal
[9] = basal MM1S mitochondrial membrane potential changes, profiling panel, cell-based, JC-1 fluorescence, 24 h, 100 nL compound (AID 1170); conditions: higher = more signal
[10] = A549 lung cancer cell viability effects, profiling panel, resazurin fluorescence, 24 h, PK04 Diversity Set (AID 1171); conditions: higher = more signal, called active from +8 up or from −8 down
Note: test concentration not given here.

Row | SMILES | z-score [1] | z-score [2] | z-score [3] | z-score [4] | z-score [5] | z-score [6] | z-score [7] | z-score [8] | z-score [9] | z-score [10]
1 | COCCCNC(=O)[C@@]1(Sc2ccc(C)cc2)CC(=O)N(C(C)C)[C@@H]1c1ccc(CO)cc1I | 0.781 | 1.74 | -1.16 | -2.2 | -2.38 | 0.544 | -0.0068 (inactive) | -0.205 | -2.75 | 0.534 (inactive)
2 | [N-]=[N+]=NC[C@H](Cc1ccccc1)NC(=O)c1ccccc1 | 0.431 | 0.474 | 0.611 | 0.357 | 0.661 | 0.581 | 0.219 (inactive) | -0.0299 | 0.171 | 1.19 (inactive)
3 | [N-]=[N+]=Nc1ccccc1C[C@]1(C(=O)O)N=C(c2ccc(OCCCO)cc2)O[C@H]1c1ccccc1N=[N+]=[N-] | -0.35 | 0.22 | 0.0698 | -2.38 | -1.43 | -0.914 | -0.424 (inactive) | -0.739 | 0.51 | -0.371 (inactive)
4 | CCCCNC(=O)c1ccc(C#C[Si](C(C)C)(C(C)C)C(C)C)c(OC(C)=O)c1 | -0.487 | 0.95 | -2.45 | -2.22 | -4.09 | -2.34 | -0.281 (inactive) | -1.1 | -1.04 | -0.363 (inactive)
5 | COCCCNC(=O)[C@@]1(c2ccc([N+](=O)[O-])cc2)CC(=O)N(CC23CC4CC(CC(C4)C2)C3)[C@@H]1c1ccc(CO)cc1I | -1.28 | -0.64 | -2.75 | -3.75 | -4.35 | 2.16 | -1.23 (inactive) | -1.02 | -1.81 | -2.76 (inactive)
6 | Cc1cccc([C@H]2C[C@H]3C(Br)=C[C@@H]2C(=O)[C@]32CO2)c1 | -0.798 | 0.0171 | -1.24 | -3.14 | -2.72 | -0.565 | 0.404 (inactive) | -0.837 | -0.262 | -0.581 (inactive)
7 | COc1ccc(C(O)C2C=CC3C(=O)N(c4ccccc4)C(=O)C3N2Nc2ccccc2)cc1 (stereo not given) | -0.0572 | -0.936 | 0.204 | 0.254 | 0.0459 | -1.2 | -0.233 (inactive) | -0.402 | -0.626 | 0.117 (inactive)
8 | O=C1N(CCS(=O)(=O)c2ccccc2)Cc2ccccc2[C@@H]2OC(c3ccc(OCCCO)cc3)=N[C@]12CCS(=O)(=O)c1ccccc1 | 1.35 | 0.859 | 0.345 | -0.635 | -1 | -1.65 | 1.72 (inactive) | -0.933 | -1.01 | 0.409 (inactive)
9 | CC(C)C[C@@H]1NC(=O)[C@H]2C[C@@H](C(=O)NCCCCCN)[C@@H](c3cccc(OCCO)c3)N2C1=O | 0.779 | 0.57 | 1.3 | 0.64 | -0.0687 | 1.07 | 0.97 (inactive) | -0.336 | -0.16 | 0.11 (inactive)
10 | C=C(CCCC)C(=O)CC[C@H](OC(C)=O)c1ccc(OCCO)cc1 | 0.95 | 3.04 | -0.0781 | -2.86 | -3.54 | 0.764 | -0.387 (inactive) | -0.248 | -1.39 | 0.697 (inactive)
11 | COC(=O)c1c2oc(c1C(=O)OC)C(=O)N1CCC[C@H]1Cn1nncc1CN(Cc1ccccc1)C(=O)N[C@H](CO)CC2 | -0.0989 | -0.723 | 0.436 | 0.829 | 0.394 | 0.488 | 0.172 (inactive) | -0.136 | -0.882 | 0.744 (inactive)
12 | C=C(COC)C(=O)CC[C@H](OC(=O)c1cccnc1)c1ccc(CO)o1 | -0.15 | -0.266 | -0.53 | -0.401 | -0.535 | -0.981 | -0.492 (inactive) | 0.541 | -0.267 | -0.452 (inactive)
13 | COCCOC(=O)N1C(=O)[C@@]2(c3cc(C#CCCO)ccc31)[C@H](C(=O)N1CCCCCCC1)[C@H]1C(=O)O[C@H](c3ccccc3)[C@H](c3ccccc3)N1[C@@H]2c1ccccc1OCCO | 0.862 | 1.45 | 0.566 | -2.12 | -1.62 | -0.292 | -0.0643 (inactive) | -0.815 | -0.513 | 1 (inactive)
14 | O=C1C2C=CC(C(O)c3cc(C(F)(F)F)cc(C(F)(F)F)c3)N(Nc3ccccc3F)C2C(=O)N1c1ccccc1 (stereo not given) | -1.28 | -0.599 | -3.36 | -3.6 | -4.08 | -3.93 | 0.0394 (inactive) | -1.11 | -0.964 | -0.648 (inactive)
15 | COCCCNC(=O)[C@@H]1c2ccccc2C(=O)N(C2Cc3ccccc3C2)[C@H]1c1ccc(CO)cc1 | 1.12 | 0.275 | 0.165 | 0.155 | 0.261 | 2.94 | -0.17 (inactive) | 0.217 | 0.494 | 0.58 (inactive)
16 | O=c1cccc(-c2ccco2)o1 | -0.69 | 0.474 | 0.219 | 0.0393 | -0.159 | -0.79 | 1.1 (inactive) | 0.773 | -0.605 | -0.214 (inactive)

Row | SMILES | z-score [1] | z-score [2] | z-score [3] | z-score [4] | z-score [5] | z-score [6] | z-score [7] | z-score [8] | z-score [9] | z-score [10]
17 | C=CCC(OC(C)=O)[C@@H]1[C@@H](N(Cc2cccc3ccccc23)C(=O)c2cccc3ccccc23)c2cc(OCCCO)ccc2N1C(=O)c1ccc2ccccc2c1 (stereo not given in full) | -0.0249 | 0.521 | -0.184 | -0.189 | 0.0694 | 2.48 | -0.419 (inactive) | 0.489 | 0.591 | 0.933 (inactive)
18 | O=C(NCCN1CCOCC1)[C@@H]1c2ccccc2C(=O)N(Cc2ccccc2)[C@H]1c1ccc(CO)cc1 | 0.178 | -0.323 | 0.225 | -0.593 | 0.137 | 2.07 | 0.422 (inactive) | -0.78 | -0.218 | 1.59 (inactive)
19 | COc1ccc([Si](C)(C)[C@H]2[C@H](CC(=O)N3Cc4ccccc4C[C@H]3CO)O[C@@]3(C(=O)N(Cc4ccc(N5C(=O)c6cccc7cccc5c67)cc4)c4ccccc43)[C@@H]2C)cc1 | -0.0678 | 0.314 | 0.898 | -0.769 | -0.874 | 2.5 | -0.178 (inactive) | -1.22 | -0.862 | 0.0918 (inactive)
20 | COC(=O)[C@@]1(Cc2ccc(OC)cc2)[C@H]2c3cc(C(=O)N4CCCC4)n(Cc4cc(C)n(C)n4)c3C[C@H]2CN1C(=O)c1ccccc1 | -0.0671 | -0.471 | 0.851 | 0.559 | 0.192 | 3.05 | 0.00691 (inactive) | -0.475 | -1.37 | 0.0924 (inactive)
21 | Cc1ccc(S[C@]2(C(=O)NC(C)C)CC(=O)N(Cc3ccccc3Cl)[C@@H]2c2ccc(CO)cc2)cc1 | 0.175 | 0.35 | -0.12 | -0.387 | -2.06 | -0.142 | -0.397 (inactive) | -0.0618 | 0.551 | 0.232 (inactive)
22 | COCCOC(=O)N1C(=O)[C@@]2(c3cc(C#Cc4ccc(OC)cc4)ccc31)[C@H](C(=O)NC[C@H](O)c1ccccc1)[C@H]1C(=O)O[C@H](c3ccccc3)[C@H](c3ccccc3)N1[C@@H]2c1ccc(OCCO)cc1 | -0.953 | 0.55 | -1.1 | -0.915 | -1.47 | -1.97 | 2.35 (inactive) | -0.66 | -1.78 | 1.32 (inactive)
23 | COc1ccc([Si](C)(C)[C@H]2[C@H](CCO)O[C@@]3(C(=O)N(Cc4ccccc4)c4ccc(N5CCOC5=O)cc43)[C@@H]2C)cc1 | -0.119 | -0.325 | -2.09 | -2.13 | -3.4 | -0.203 | 0.69 (inactive) | -1.11 | -1.68 | -1.94 (inactive)
24 | CN(C)C(=O)[C@@]1(Cc2ccccc2N=[N+]=[N-])N=C(c2ccc(OCCCO)cc2)O[C@H]1c1ccccc1 | -1.85 | 0.574 | -0.954 | -2.99 | -3.67 | 0.517 | 0.0738 (inactive) | -1.25 | -1.67 | -2.2 (inactive)
25 | CC(=O)NCCCC[C@@H]1NC(=O)[C@H]2C[C@@H](C(=O)NCCCCCNC(=O)CS)[C@@H](c3cccc(OCCO)c3)N2C1=O | -0.227 | -0.146 | 0.0877 | 0.0637 | -0.433 | 1.09 | -0.286 (inactive) | -0.428 | 0.0573 | -0.496 (inactive)
26 | CN(C)C(=O)[C@]1(CCS(=O)(=O)c2ccccc2)N=C(c2ccc(OCCCO)cc2)O[C@@H]1c1ccccc1 | -1.05 | 1.02 | -0.416 | -0.675 | -0.76 | 1.34 | -0.132 (inactive) | -0.783 | -1.24 | -0.482 (inactive)
27 | COc1cc(NN2C(C(O)c3ccccc3)C=CC3C(=O)N(C)C(=O)C32)cc(OC)c1OC (stereo not given) | -0.209 | 0.68 | -0.131 | -1.34 | -0.589 | -0.944 | 0.215 (inactive) | -0.413 | -1.54 | -1.52 (inactive)
28 | [N-]=[N+]=NCc1ccccc1[C@H]1OC(c2ccc(OCCCO)cc2)=N[C@@]1(CCS(=O)(=O)c1ccccc1)C(=O)NCc1ccccc1 | 2.47 | -0.0706 | 1.35 | -0.65 | 0.414 | -0.627 | -0.0258 (inactive) | -1.02 | -0.531 | 1.73 (inactive)
29 | Cc1ccc(S[C@]2(C(=O)NCc3ccccc3)CC(=O)N(Cc3cc(C(F)(F)F)cc(C(F)(F)F)c3)[C@@H]2c2ccc(CO)cc2I)cc1 | 0.666 | 0.336 | -0.165 | -1.87 | -2.22 | 0.994 | -0.00208 (inactive) | -0.133 | -0.713 | 0.772 (inactive)
30 | COC(=O)[C@@]1(Cc2ccc(OC)cc2)[C@H]2c3cc(C(=O)N4CCCC4)n(Cc4ccc(OC(F)(F)F)cc4)c3C[C@H]2CN1C(=O)c1ccccc1 | -0.77 | -0.25 | -0.871 | -0.889 | -2.45 | 0.225 | -0.621 (inactive) | -0.638 | -1.58 | -0.995 (inactive)
31 | C[C@@]12COC[C@]13C=C(Br)[C@H](C2)[C@@]1(CO1)C3=O | 0.109 | -0.245 | -0.318 | -1.75 | -0.31 | -1.47 | -0.24 (inactive) | 0.253 | -1.12 | -0.557 (inactive)
32 | CCOC(=O)C1=CC[C@@H](c2ccccc2)N(S(=O)(=O)c2ccc(C)cc2)[C@H]1C=Cc1ccccc1 | -0.959 | -0.443 | -0.599 | -0.149 | -1.44 | 2.91 | -0.489 (inactive) | 0.0754 | -1.42 | 2.28 (inactive)
